Screening data as filed in PubChem BioAssay.
USP17 inh: human USP17-like deubiquitinase inhibition | inhibition, % at 50 µM | A8MUK1 | AID 1645855 | 47,000 compounds, 6.5% hits | purified USP17, Ub-rhodamine cleavage fluorescence, 3 h
USP28 inh: human USP28 deubiquitinase inhibition. Q96RU2. inhibition, % at 25 µM. purified USP28, Ub-rhodamine cleavage fluorescence, 30 min. 47,000 compounds, 3% hits
USP30 block: blocks human USP30 ubiquitin-rhodamine cleavage; purified USP30, Ub-rhodamine cleavage fluorescence; AID 1645860; 47,000 compounds, 5.3% hits; Q70CQ3; inhibition, % at 25 µM
OTUD3 inh: inhibitors of human OTUD3 deubiquitinase. purified OTUD3, Ub-rhodamine fluorescence, 2 h. AID 1645858. inhibition, % at 25 µM. 47,000 compounds, 0.7% hits
Target sequence (Q5T2D3 whole entry, looked up): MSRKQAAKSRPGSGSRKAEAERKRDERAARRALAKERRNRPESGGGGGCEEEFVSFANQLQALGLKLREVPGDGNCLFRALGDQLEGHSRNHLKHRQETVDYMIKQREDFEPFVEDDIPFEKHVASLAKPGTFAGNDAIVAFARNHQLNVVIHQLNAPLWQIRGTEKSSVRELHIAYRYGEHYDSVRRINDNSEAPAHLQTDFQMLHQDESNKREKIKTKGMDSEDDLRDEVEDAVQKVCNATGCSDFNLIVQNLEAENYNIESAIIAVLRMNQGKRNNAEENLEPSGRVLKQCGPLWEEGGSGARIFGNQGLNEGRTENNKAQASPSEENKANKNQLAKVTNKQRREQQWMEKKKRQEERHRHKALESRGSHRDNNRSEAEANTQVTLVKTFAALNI
Numbers without * were called inactive. The list is not random: actives were taken first. Their share in the collection is about 12%. Rule as the data show it: active = inhibition above about 30%; inactive = the rest.

For Cc1nc2c(-c3ccncc3)nsc2c(=O)n1CC(=O)Nc1ccc(F)cc1 the results were USP17 inh -155, USP28 inh -86, USP30 block -454 and OTUD3 inh -73.
C=C1CCC2[C@](C)(CCC[C@]2(C)C(=O)OC)[C@H]1CCc1ccoc1CNC(C)C (some centres undefined) was read as USP17 inh 18, USP28 inh 24, USP30 block 24 and OTUD3 inh 30*.
Cn1c(SCc2ccccc2)nnc1-c1csc(-c2ccccc2)n1 was read as USP17 inh 38*, USP28 inh 41*, USP30 block 53* and OTUD3 inh 24.
COc1ccccc1CC(=O)Nc1cnc(-c2ccccc2)nc1 was read as USP17 inh -13, USP28 inh -2, USP30 block -6 and OTUD3 inh 0.
`O=S(=O)(c1ccccc1)c1nnn2c1nc(NCc1ccc(Cl)cc1)c1ccccc12` gave USP17 inh 42*, USP28 inh 9, USP30 block 19 and OTUD3 inh 10.
O=C(c1cn2cc(Cl)ccc2n1)N1CCC(Cc2ccccc2)CC1 was read as USP17 inh 21, USP28 inh 20, USP30 block 30* and OTUD3 inh 17.
Cc1cc(C)n(-c2nc3c(c(=O)n2CC(=O)Nc2ccccc2F)CCCC3)n1 was read as USP17 inh -14, USP28 inh -8, USP30 block -7 and OTUD3 inh -5.
For CCCc1nc2sc3c(NCCC(C)C)ncnc3c2c2c1CCC2 the results were USP17 inh -23, USP28 inh 29, USP30 block -16 and OTUD3 inh -15.
`COc1ccc(/C=C/c2ccc(=O)n(Cc3ccccc3)n2)cc1` gave USP17 inh 20, USP28 inh 13, USP30 block 16 and OTUD3 inh 9.
Screening O=C(CSc1nnc(-c2cc3ccccc3[nH]2)o1)Nc1cccc(F)c1 returned USP17 inh -38, USP28 inh -21, USP30 block -85 and OTUD3 inh -22.
For Cc1c2c(nc3ccccc13)-c1ccccc1CC2 the results were USP17 inh 5, USP28 inh 55*, USP30 block -22 and OTUD3 inh 7.
CCOc1ccccc1NC(=O)c1cc(S(=O)(=O)N2CCN(c3ccccn3)CC2)ccc1F was read as USP17 inh -7, USP28 inh -5, USP30 block -5 and OTUD3 inh -1.
CSc1ccc(CCNC(=O)CCc2nc3cccnc3n2Cc2ccccc2)cc1 was read as USP17 inh 2, USP28 inh -2, USP30 block -30 and OTUD3 inh 0.
Screening Cc1c(C)c(C)c2[nH]c(-c3ccc4c(c3)OCO4)nc2c1C returned USP17 inh 47*, USP28 inh 2, USP30 block 49* and OTUD3 inh -2.
`Nc1cc(C2CCN(C(=O)Cc3ccccc3F)CC2)no1` gave USP17 inh -1, USP28 inh -2, USP30 block 22 and OTUD3 inh 6.
Screening CCCCCCn1[nH]c(C)c(C(=O)c2ccc(C(=O)c3c(C)[nH]n(CCCCCC)c3=O)cc2)c1=O returned USP17 inh 20, USP28 inh -15, USP30 block 7 and OTUD3 inh 0.
`NS(=O)(=O)c1cccc(NS(=O)(=O)c2ccc(/C=C/C(=O)OCC(=O)c3ccc(Br)cc3)cc2)c1` gave USP17 inh 15, USP28 inh 59*, USP30 block 18 and OTUD3 inh 5.
COC(=O)[C@@]12Oc3ccc(-c4ccc5c(c4O)C(O)=C4C(=O)C[C@H](C)[C@H](O)[C@]4(C(=O)OC)O5)c(O)c3C(O)=C1C(=O)C[C@H](C)[C@H]2O was read as USP17 inh -25, USP28 inh 0, USP30 block 21 and OTUD3 inh 10.
For COc1cc(=O)c(C(=O)Nc2ccccc2)nn1-c1cccc(F)c1 the results were USP17 inh -4, USP28 inh -7, USP30 block 9 and OTUD3 inh -2.
`O=C(Cn1cc(C(=O)C(F)(F)F)c2cc(Br)ccc21)N1CCc2ccccc21` gave USP17 inh 40*, USP28 inh -8, USP30 block -3 and OTUD3 inh 1.
For Clc1ccccc1CSc1ncnc2c1oc1ccccc12 the results were USP17 inh 41*, USP28 inh 13, USP30 block 30 and OTUD3 inh 9.
For COc1cccc(F)c1-c1nc(C)c(C(=O)NCc2ccccc2)s1 the results were USP17 inh 0, USP28 inh 4, USP30 block 3 and OTUD3 inh 8.
Screening Cc1nc2ccc(NC(=O)Nc3ccccc3F)cc2s1 returned USP17 inh -12, USP28 inh 40*, USP30 block -37 and OTUD3 inh -14.
For Cc1cc(=O)n(CC(=O)Nc2ccccc2)c(-c2ccc(F)cc2)n1 the results were USP17 inh 19, USP28 inh 5, USP30 block 11 and OTUD3 inh 8.
For O=C(NCc1ccc(CN2CCCC2)cc1)c1cc2ccccc2[nH]c1=O the results were USP17 inh 65*, USP28 inh 23, USP30 block 28 and OTUD3 inh 2.
For CC(C)(C)c1cc2n(n1)[C@@H](C(F)F)C[C@@H](C1CCN(C(=O)C3CCCCC3)CC1)N2 the results were USP17 inh -8, USP28 inh -14, USP30 block -65 and OTUD3 inh -21.
Screening CCc1cc2c3c([nH]c2cc1S(=O)(=O)NCc1ccccc1)CCCC3=O returned USP17 inh -17, USP28 inh 11, USP30 block -31 and OTUD3 inh -9.
For O=C(NCCN1CCc2ccccc2C1)Nc1ccc(C(F)(F)F)cc1 the results were USP17 inh -5, USP28 inh 46*, USP30 block -4 and OTUD3 inh -3.
`Fc1cccc(Nc2nc(-c3ccccn3)nc3ccccc23)c1` gave USP17 inh 43*, USP28 inh 7, USP30 block 25 and OTUD3 inh -3.
Screening COc1ccc(-c2ocnc2C(=O)Nc2cccc(Cl)c2C)cc1OC returned USP17 inh 28, USP28 inh 0, USP30 block 58* and OTUD3 inh -6.
Screening CCCC(=O)N1CCC2(CC1)Nc1ccccc1NC2=O returned USP17 inh 70*, USP28 inh 7, USP30 block -13 and OTUD3 inh -2.
`COc1ccc(/C=C/C(=O)Nc2cc(C)ccn2)cc1` gave USP17 inh 13, USP28 inh 46*, USP30 block 29 and OTUD3 inh 4.
For O[C@H]1[C@H](O)[C@H](Oc2ccccc2)CC[C@H]1NCc1cccnc1 the results were USP17 inh 3, USP28 inh 6, USP30 block 10 and OTUD3 inh 8.
For NC(=O)c1cccc(OCCOc2ccccc2)c1 the results were USP17 inh 24, USP28 inh 15, USP30 block 49* and OTUD3 inh 0.
